Several values for one entry are separate records, joined by “and”; a condition that tells them apart may be missing. Equal entries are not always repeated. Results filed as inconclusive are left out. Activity calls are given as the source filed them. The call rests on the fitted dose curve; in most records, active means well fitted inhibition curve with a large enough effect; inconclusive means small, poorly fitted or top-dose-only effect; inactive means no such curve, though single readings can be large or run the other way.
What follows are compounds tested against Cytochrome P450 2D6 (Homo sapiens) (UniProt P10635) (assay: qHTS Assay for Inhibitors and Substrates of Cytochrome P450 2D6 (AID 891; further: nearly all actives have a fitted effect of over 60% in size)). Details: recombinant CYP2D6, luciferin-ME EGE luminescence; series mostly up to 57.1 µM.
Cytochrome P450 2D6 (Homo sapiens), sequence (P10635 whole entry, looked up): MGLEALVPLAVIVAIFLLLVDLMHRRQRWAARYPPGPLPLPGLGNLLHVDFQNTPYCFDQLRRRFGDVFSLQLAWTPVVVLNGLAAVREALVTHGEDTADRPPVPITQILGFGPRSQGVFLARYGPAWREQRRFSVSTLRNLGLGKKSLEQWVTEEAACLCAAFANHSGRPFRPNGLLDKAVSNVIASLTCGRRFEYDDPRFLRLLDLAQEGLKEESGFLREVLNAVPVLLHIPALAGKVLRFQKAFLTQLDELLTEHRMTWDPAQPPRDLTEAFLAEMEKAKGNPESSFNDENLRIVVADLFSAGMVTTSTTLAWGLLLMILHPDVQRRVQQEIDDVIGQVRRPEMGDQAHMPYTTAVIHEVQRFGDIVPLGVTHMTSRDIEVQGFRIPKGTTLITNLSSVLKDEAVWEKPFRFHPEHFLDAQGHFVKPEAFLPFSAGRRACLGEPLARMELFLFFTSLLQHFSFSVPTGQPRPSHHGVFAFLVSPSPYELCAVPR
Description: NIH Molecular Libraries Screening Centers Network [MLSCN]
NIH Chemical Genomics Center [NCGC]
The P450 gene superfamily is involved in the metabolism and clearance of xenobiotics. This assay used human CYP2D6 to measure the demethylation of ethylene glycol ester of luciferin 6' methyl ether (Luciferin-ME EGE; […]) to luciferin. The luciferin is then measured by luminescence after the addition of a luciferase detection reagent. Luciferin-ME EGE concentration in the assay was equal to its Km for CYP2D6. Inhibitors and some substrates limit the production of luciferin, and decrease measured luminescence.
NCGC Assay Protocol Summary:
Two uL of enzyme and substrate mix (final concentrations: 5nM CYP2D6, 30uM Luciferin-ME EGE, 100mM KPO4) were dispensed into a white, solid bottom 1536-well microtiter plate. 23nL of compound was transferred by a pin tool. The plate was incubated at room temperature for 10 min. Two uL of an NADPH regeneration solution (Promega supplied reagent) was dispensed and the reaction was allowed to continue for 60 min at room temperature. Then the reaction was stopped by reconstituted luciferin detection buffer. After another 20 min of incubation the plate was read on the ViewLux (Perkin Elmer) at 60 sec exposure and 2x2 binning. This protocol was carried out with Promega-Glo reagents and further information can be found at http://www.promega.com/tbs/tb325/tb325.pdf. Data were normalized to the to AC100 inhibition (1.43 uM quinidine).
Keywords: P450, CYP2D6, Luciferase, MLSMR, MLSCN, NIH Roadmap, qHTS, NCGC
`c1csc(CNc2ccnc(-c3ccc4c(c3)OCO4)n2)c1` was tested, and the Potency was 0.501 µM (active). `COc1ccc2[nH]cc(CCNc3ncnc4ccc(-c5ccccc5C#N)cc34)c2c1` was tested, and the Potency was 7.94 µM (active). `COc1ccccc1CN1CCC2(CC1)CCN(C(=O)c1cccn1C)CC2` was tested, and the Potency was 3.98 µM (active). `COc1ccc2[nH]cc(CCNc3ncncc3-c3cccc(NS(C)(=O)=O)c3)c2c1` was tested, and the Potency was 3.16 µM (active). In the case of `CN1Cc2c(N)cccc2[C@H](c2ccccc2)C1`, the Potency is reported as 6.31 µM (active). In the case of `COc1ccccc1CN1CCC2(CC1)CCN(S(C)(=O)=O)CC2`, the Potency is reported as 0.02 µM (active). For `CN(C)c1ccc(-c2nc(-n3ccnc3)c3ccccc3n2)cc1`, the Potency was 7.94 µM (active). In the case of `Cc1cc(C)c(S(=O)(=O)Nc2ccccc2C(F)(F)F)c(C)c1`, the Potency is reported as 6.31 µM (active). `CC(C)NC(=O)N1CC2(CCN(C(=O)c3cc(C(F)(F)F)cc(C(F)(F)F)c3)CC2)C1` was tested, and the Potency was 0.251 µM (active). In the case of `N#Cc1cccc(NC(=O)N2CC[C@@]3(CCCN(C(=O)c4cc(C(F)(F)F)cc(C(F)(F)F)c4)C3)C2)c1`, the Potency is reported as “inactive”. For `CCN1CCC[C@@H]1CNC(=O)c1cc(S(N)(=O)=O)ccc1OC`, the Potency was “inactive”. For `c1nc(NCCN2CCOCC2)c2cc(-c3ccc4c(c3)OCO4)ccc2n1`, the Potency was 7.94 µM (active). For `COc1ccccc1CN1CCC2(CCNCC2)CC1`, the Potency was 0.0316 µM (active). With `O=C(c1ccco1)N1CCC2(CC1)CCN(C(c1ccccc1)c1ccccc1)CC2` the Potency was 5.01 µM (active). `CN1CCc2cccc3c2[C@@H]1Cc1ccc(O)c(O)c1-3` was tested, and the Potency was “inactive”. `COc1c(-c2ccc(O)c(O)c2)oc2cc(O)cc(O)c2c1=O` was tested, and the Potency was “inactive”. For `CN(C)Cc1ccccc1-c1ccc2ncnc(N(C)Cc3ccco3)c2c1`, the Potency was 2 µM (active). `COc1ccc(C(=O)N2CCC3(CCCN(Cc4ccccc4)C3)CC2)cc1` was tested, and the Potency was 7.94 µM (active). With `COc1ccccc1CNc1ncnc2ccc(-c3ccc4c(c3)OCO4)cc12` the Potency was 0.794 µM (active). For `CN1C(=O)CC[C@@H]1c1cccnc1`, the Potency was “inactive”. In the case of `COc1ccccc1CN1CCCC2(CCN(C(=O)c3cnccn3)CC2)C1`, the Potency is reported as 3.98 µM (active). With `CS(=O)(=O)N1CCC2(CC1)CN(C(c1ccccc1)c1ccccc1)C2` the Potency was 2.51 µM (active). `CN(C)Cc1ccccc1-c1ccc2ncnc(NCc3ccccc3)c2c1` was tested, and the Potency was 7.94 µM (active). In the case of `N#Cc1cccc(-c2nccc(NCc3ccccc3)n2)c1`, the Potency is reported as 7.94 µM (active). `COc1ccccc1CN1CC[C@@]2(CCCN(C(=O)c3ccco3)C2)C1` was tested, and the Potency was 0.501 µM (active). With `COc1ccccc1CN1CCCC2(CCN(C(C)=O)CC2)C1` the Potency was 3.16 µM (active). With `CN(Cc1ccco1)c1ncnc2ccc(-c3ccc4c(c3)OCO4)cc12` the Potency was 1.58 µM (active). For `CC(C)CN1CCCC2(CCN(C(=O)c3csnn3)CC2)C1`, the Potency was 5.01 µM (active). `C[C@@H](CCc1ccccc1)NC[C@H](O)c1ccc(O)c(C(N)=O)c1` was tested, and the Potency was 3.98 µM (active) and 2 µM (active). For `COc1ccc2[nH]cc(CCNc3ccnc(-c4ccc5c(c4)OCO5)n3)c2c1`, the Potency was 7.94 µM (active). For `CCNc1ncc2nc(-c3cccc(C#N)c3)c(=O)n(CCC#N)c2n1`, the Potency was 0.0316 µM (active). `Cn1cccc1C(=O)N1CCC2(CCCN(Cc3ccncc3)C2)CC1` was tested, and the Potency was 7.94 µM (active). In the case of `COc1ccc2[nH]cc(CCNc3ccnc(-c4ccccc4C)n3)c2c1`, the Potency is reported as 2.51 µM (active). In the case of `CCNc1ncc2nc(-c3cc(F)cc(F)c3)c(=O)n(CCOC)c2n1`, the Potency is reported as 0.316 µM (active). `CN(C)Cc1ccccc1-c1cc(-n2ccnc2)ncn1` was tested, and the Potency was 2.51 µM (active). For `CN(C)Cc1ccccc1-c1nccc(NC2CC2)n1`, the Potency was 0.631 µM (active). For `c1cn(-c2ccnc(-c3ccc4c(c3)OCO4)n2)cn1`, the Potency was 3.16 µM (active). For `CN1[C@@H](CC(=O)c2ccccc2)CCC[C@@H]1C[C@@H](O)c1ccccc1`, the Potency was 251 nM (active) and 79.4 nM (active) and 10 nM (active). `c1ccc(CNc2ccnc(-c3ccc4c(c3)OCO4)n2)cc1` was tested, and the Potency was 1.58 µM (active). In the case of `COc1ccccc1CN1CC2(CCN(S(=O)(=O)c3ccccc3)CC2)C1`, the Potency is reported as “inactive”.
Potency means the concentration at half of the fitted maximal effect.
